TDP1 cell CPT – growth inhibition of DT40 Tdp1-/-;hTDP1 cells with camptothecin (screen for TDP1 inhibitors); chicken DT40 Tdp1-/-;hTDP1 cells + 20 nM CPT, ATP luminescence, 48 h; Potency, µM (titrated, usually from 46.2 µM), usual class: inhibitors; hit rate 12% among 420,000; further: nearly all actives have a fitted effect of over 55% in size
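Chicken DT40 Tdp1-/- cells stably complemented with human TDP1 were seeded at 400 cells/well in medium containing 20 nM camptothecin, exposed to pin-transferred compounds, and grown at 37 °C for at least 48 hr. Viability was read as ATP luminescence.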
ELG1 DNA repair – inhibitors of ELG1-dependent DNA repair in HEK293T cells | hit rate 2.3% among 330,000 | Potency, µM (doses to about 46.1 µM), most hits filed as inhibitors | AID 504467 | HEK293T ELG1-luciferase reporter, luminescence, 16 h; DNA damage induced by 5-fluorouridine; further: nearly all actives have a fitted effect of over 55% in size
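5-Fluorouridine DNA damage + compound/DMSO, 2,000 cells/well, 16 h, 37 °C/5% CO2. ONE-Glo, 30 min RT, luminescence. Readout = decrease in reporter signal.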
DT40 TDP1 no CPT – qHTS for Inhibitors of human tyrosyl-DNA phosphodiesterase 1 (TDP1): qHTS in cells in absence of CPT; DT40 Tdp1-/- hTDP1 cells, no CPT, ATP luminescence, 48 h; Potency, µM (highest dose often 46.2 µM), usual class: inhibitors; hit rate 15% among 420,000; AID 686978, 2013; further: nearly all actives have a fitted effect of over 55% in size
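Camptothecin absent (DMSO only). Human TDP1-complemented DT40 knockout cells, 400 cells/well, 37 °C for minimum 48 hr; ATP measured via CellTiter-Glo, 30 min dark incubation, luminescence.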
IL1B secr inh – inflammasome signaling inhibition, IL-1 beta readout; THP-1 LPS/ATP IL-1B secretion, AlphaLISA, 16 h; active compounds read low; activity change, % at 57.5 µM; hit rate 4.7% among 360,000; AID 743279; in the data active means activity change below about -50%; inconclusive means mostly about -30% to -49%
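THP-1 cells pretreated 1 hr with compounds (up to 57.5 uM final), then stimulated with LPS (250 ng/mL final) plus ATP (1.25 mM final); secreted IL-1B measured by AlphaLISA after 16 hr, decreased signal indicating inhibition.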
HT1080 IDH1KD tx – HT-1080 IDH1 knockdown cell toxicity (counter line). HT-1080 IDH1 knockdown viability, ATP luminescence, 48 h. Potency, µM (highest dose often 46.1 µM), usual class: cytotoxic. hit rate 2% among 360,000
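Luminescent ATP read-out (CellTiter-Glo, 10 min at room temperature) after 48 h compound exposure at 37 °C gave viability of IDH1-knockdown HT-1080 cells. Activity was normalised to DMSO and cell-free wells, then fitted as concentration-response curves.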
HT1080-NT tox – kills 2HG-producing HT-1080-NT fibrosarcoma cells | Potency, µM (top dose mostly 46.1 µM), most hits filed as cytotoxic | hit rate 1.6% among 360,000 | HT-1080-NT fibrosarcoma viability, CellTiter-Glo ATP luminescence, 48 h;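 further: NT is the 2HG producing partner of a matched IDH1 knockdown line; nearly all actives have a fitted effect of over 55% in size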
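HT-1080-NT; 750 cells/well; 5% FBS RPMI; 48 h compound, 37 degrees C; CellTiter-Glo luminescence; curve fitting and curve-class assignment.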
Hits are given with their value. Most compounds without a hit are left out; they make up all but 19% or so of the library. Unless noted, the call rests on the fitted dose curve; in most records, active means well fitted curve in the direction sought with a large enough effect; inconclusive means small, poorly fitted or top-dose-only effect, or another doubt; inactive means no such curve, though single readings can be large; an effect the other way counts as inactive or inconclusive.

Screening CC1CCCCC1NC(=O)CN1C(=O)CSc2cc(S(=O)(=O)N3CCCCCC3)ccc21 (stereo not given) returned TDP1 cell CPT inconclusive, ELG1 DNA repair inconclusive, DT40 TDP1 no CPT 21µM, IL1B secr inh inactive, HT1080 IDH1KD tx inactive and HT1080-NT tox inactive.
Screening NC(CCC(=O)NCS(=O)(=O)O)C(=O)O (stereo not given) returned TDP1 cell CPT inactive and DT40 TDP1 no CPT inactive.
Screening O=C(CSc1nnc(Cn2nnc3ccccc32)o1)N(Cc1ccc(Cl)cc1)c1ccccc1 returned TDP1 cell CPT 7.3µM, ELG1 DNA repair inactive, DT40 TDP1 no CPT 7.3µM, IL1B secr inh -52, HT1080 IDH1KD tx 3.3µM and HT1080-NT tox inactive.
Screening Cc1ccccc1NC(=O)Cc1nc(COC(=O)c2nc(Cl)ccc2Cl)cs1 returned TDP1 cell CPT inactive, ELG1 DNA repair inactive, DT40 TDP1 no CPT inactive, IL1B secr inh inactive, HT1080 IDH1KD tx inactive and HT1080-NT tox inactive.
`O=S(=O)(Nc1ccc2c(c1)OCCO2)c1ccc(F)c(F)c1` gave TDP1 cell CPT inactive, ELG1 DNA repair inconclusive, DT40 TDP1 no CPT inconclusive, IL1B secr inh inactive, HT1080 IDH1KD tx inactive and HT1080-NT tox inactive.
O=S(=O)(c1cccc2c(Cl)cccc12)N1CCCNCC1 was read as TDP1 cell CPT 9.2µM and DT40 TDP1 no CPT 5.8µM.
For CC(=O)Nc1ccccc1OC(C)C(=O)NC(C)c1ccc(F)cc1 (stereo not given) the results were TDP1 cell CPT inactive, ELG1 DNA repair inactive, DT40 TDP1 no CPT inconclusive, IL1B secr inh inactive, HT1080 IDH1KD tx inactive and HT1080-NT tox inactive.
Screening CCc1nnc(NC(=O)C(c2ccccc2)c2ccccc2)s1 returned TDP1 cell CPT inconclusive, ELG1 DNA repair inactive, DT40 TDP1 no CPT inconclusive, IL1B secr inh inactive, HT1080 IDH1KD tx inactive and HT1080-NT tox inactive.
c1ccc(CSc2nnc(NC3CCCCC3)s2)cc1 was read as TDP1 cell CPT inconclusive, DT40 TDP1 no CPT 21µM, IL1B secr inh -52, HT1080 IDH1KD tx inactive and HT1080-NT tox inactive.
Screening COc1ccc2cc(-c3ccsc3)ncc2c1 returned TDP1 cell CPT inactive, ELG1 DNA repair inconclusive, DT40 TDP1 no CPT inconclusive, IL1B secr inh inactive, HT1080 IDH1KD tx inactive and HT1080-NT tox inactive.
`O=C(NC(Cc1c[nH]c2ccccc12)C(=O)O)c1cccc(S(=O)(=O)N2CCCCC2)c1` (stereo not given) gave TDP1 cell CPT inactive, DT40 TDP1 no CPT inactive, IL1B secr inh inactive, HT1080 IDH1KD tx inactive and HT1080-NT tox inactive.
O=[N+]([O-])c1ccc2c(c1)/C(=N\O)c1ccccc1-2 was read as TDP1 cell CPT inconclusive, ELG1 DNA repair inactive, DT40 TDP1 no CPT inconclusive, IL1B secr inh inactive, HT1080 IDH1KD tx inactive and HT1080-NT tox inactive.
Screening Cn1cc(C(=O)N/N=C/C2=C(N3CCOCC3)C(=C\c3ccccc3)/CC2)ccc1=O returned TDP1 cell CPT inconclusive, ELG1 DNA repair inconclusive, DT40 TDP1 no CPT inconclusive, IL1B secr inh inactive, HT1080 IDH1KD tx inactive and HT1080-NT tox inactive.
Cc1nc(C)c(-c2csc(Nc3ccc(F)cc3)n2)s1 was read as TDP1 cell CPT inconclusive, ELG1 DNA repair inconclusive, DT40 TDP1 no CPT inconclusive, IL1B secr inh inactive, HT1080 IDH1KD tx inconclusive and HT1080-NT tox inconclusive.
Screening CCCn1c(CN(C)Cc2ccccc2)nc2c1c(=O)n(C)c(=O)n2C returned TDP1 cell CPT 9.2µM, ELG1 DNA repair 11.6µM, DT40 TDP1 no CPT 10.3µM, IL1B secr inh inactive, HT1080 IDH1KD tx inactive and HT1080-NT tox inactive.
CC1CCN(S(=O)(=O)c2ccc3ncn(CC(=O)Nc4ccccc4C(F)(F)F)c(=O)c3c2)CC1 was read as TDP1 cell CPT 20.6µM and DT40 TDP1 no CPT inconclusive.

Screening results: PubChem, National Center for Advancing Translational Sciences (NCATS)
